The list is not random: actives were taken first. Their share in the collection is about 6.3%.
RORgamma inh: blocks mouse ROR gamma transcriptional activity. P51450. Drosophila S2 Gal4-RORgamma UAS-luciferase reporter, 20 h. Potency, µM (doses to about 53.6 µM), for inactives: at the highest dose activity change, negative = inhibition, hits mostly inhibitors. 5.4% of 310,000 active. AID 2551; note: % is set by controls: 0 for no effect and ±100 for the full control effect; nearly all actives have a fitted effect of over 60% in size
Target sequence (P51450 whole entry, looked up, the tested form may be a part): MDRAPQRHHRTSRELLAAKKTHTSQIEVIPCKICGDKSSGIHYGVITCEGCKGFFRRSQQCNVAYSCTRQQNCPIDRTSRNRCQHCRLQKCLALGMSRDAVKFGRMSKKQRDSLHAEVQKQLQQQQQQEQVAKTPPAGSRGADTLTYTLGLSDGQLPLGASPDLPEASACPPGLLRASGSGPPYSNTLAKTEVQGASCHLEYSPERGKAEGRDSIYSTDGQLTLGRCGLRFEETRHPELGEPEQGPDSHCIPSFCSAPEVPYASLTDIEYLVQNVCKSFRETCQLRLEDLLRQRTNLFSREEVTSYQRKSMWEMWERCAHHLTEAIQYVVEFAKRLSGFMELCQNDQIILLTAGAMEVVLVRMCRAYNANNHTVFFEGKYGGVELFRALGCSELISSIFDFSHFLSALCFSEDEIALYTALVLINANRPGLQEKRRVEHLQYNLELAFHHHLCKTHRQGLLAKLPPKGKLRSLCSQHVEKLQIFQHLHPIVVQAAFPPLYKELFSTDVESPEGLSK
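Compounds are pin-transferred onto Drosophila Schneider cells expressing a copper-inducible Gal4–ROR gamma transactivation domain fusion. After 1 hr, copper sulfate is added to 700 uM final; luciferase is read 20 hr later.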
TGFb SMAD3 inh: inhibitors of TGF-b signaling | HepG2 CAGA-GFP TGF-b/SMAD3 reporter, GFP fluorescence, 18 h; TGF-beta stimulated, 500 pg/mL final | Potency, µM (series often up to 46.1 µM), inactives show at the top dose activity, negative = inhibition, hits mostly inhibitors | 1.2% of 410,000 active | AID 588855; note: % is set by controls: 0 for no effect and ±100 for the full control effect; nearly all actives have a fitted effect of over 65% in size
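HEPG2 CAGA-GFP, 1000 cells/well; 2 h settle, 37 C; cpd via pin tool; TGF-b 500 pg/mL final; 18 h, 37 C; GFP imaging ex488/em500-530; %Activity normalised to -TGF-b and +DMSO controls; CRC fit, curve class.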
HepG2 tox: kills HepG2 cells in TGF-b inhibitor counter-screen; AID 588856; Potency, µM (highest dose often 46.1 µM), without a hit: at the highest dose activity change, negative = cytotoxicity, actives largely listed as cytotoxic; HepG2 CAGA-GFP viability, ATP luminescence, 18 h; 0.76% of 410,000 active
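CellTiter-Glo luminescence gave cytotoxicity after 18 hours at 37 degrees C. The cells were HepG2 CAGA-GFP in 1% FBS DMEM, stimulated with 500 pg/mL TGF-beta after compound addition. %Activity was normalised to no-cell wells (complete cell-killing) and DMSO (no toxicity), and curves were fitted and classified.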
S2 tox: cell viability loss in ATXN counter-screen; S2 cells (HEK-293 line with an ATXN2-luciferase reporter) viability, CellTiter-Fluor protease fluorescence, 24 h; Potency, µM (series often up to 56.7 µM), actives largely listed as cytotoxic; 0.49% of 400,000 active; AID 651635; note: nearly all actives have a fitted effect of over 40% in size
ATXN2 expr inh: reduces ATXN2 reporter expression in HEK-293 cells; HEK-293 ATXN2-luciferase reporter, luminescence, 24 h; Potency, µM (doses to about 57 µM), for the others: at the highest dose activity change, negative = inhibition, most hits filed as inhibitors; 0.72% of 360,000 active; AID 1745845; note: % is set by controls: 0 for no effect and ±100 for the full control effect; nearly all actives have a fitted effect of over 55% in size
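ATXN2-luciferase reporter cells (luciferase flanked by upstream and downstream ATXN2 gene portions) were treated 24 h at 37 °C with compounds at up to 57 uM. SteadyGlo luminescence gave expression; GF-AFC fluorescence gave viability.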
Gal4-VP16 FLuc: Gal4-VP16 reporter inhibition counter-screen | Drosophila S2 Gal4-VP16 UAS-luciferase, luminescence, 20 h | Potency, µM (titrated, usually from 53.6 µM), for the others: top-dose activity, negative = inhibition, usual class: inhibitors | 3.5% of 310,000 active;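 note: Gal4-VP16 expression switched on by copper sulfate through the metallothionein promoter; % is set by controls: 0 for no effect and ±100 for the full control effect; nearly all actives have a fitted effect of over 50% in size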
* = called active by the depositor; i = inactive; ? = inconclusive; · = no result shown; [ ] = another dose, or the depositor's remark. Calls come from the whole dose curve; as a rule, active = well fitted curve in the direction sought with a large enough effect; inconclusive = small, poorly fitted or top-dose-only effect, or another doubt; inactive = no such curve, though single readings can be large; an effect the other way counts as inactive or inconclusive. Potency is the fitted concentration of half-maximal effect.

SMILES	RORgamma inh	TGFb SMAD3 inh	HepG2 tox	S2 tox	ATXN2 expr inh	Gal4-VP16 FLuc
CCOC(=O)N1C(=O)[C@@](CC)(c2ccccc2)N1C(=O)OCC	-20.5%	?	-102.7%	31.6µM*	-35.3%	-1.2%
O=C(Nc1ccc(S(=O)(=O)N2CCCCC2)cc1)c1ccc(CN2CCc3ccccc3C2)cc1	?	3.9%	0.1%	i	-35.1%	4.47µM*
COc1ccc(CNCC(O)(c2ccccc2)c2ccc(Cl)cc2)cc1 (centres undefined)	-8.5%	?	15.8µM*	i	?	?
O=C(Oc1ccccc1)c1cccc2cccnc12	2.51µM*	?	-99.3%	i	-19.8%	3.98µM*
Clc1ccc(-c2nc3ccccn3c2CN2CCCCC2)cc1	17.8µM*	-6.0%	1.5%	?	·	-5.0%
CCN1CCN(c2cc(C)c3cc(NC(=O)c4cc(Br)ccc4Cl)ccc3n2)CC1	·	?	10µM*	·	?	·
COCCNC(=S)NNc1ccccc1[N+](=O)[O-]	?	-20.0%	-21.0%	i	1.7%	11.2µM*
Cc1ccc2c(c1)-c1c(ssc1=S)C(C)(C)N2C(=O)CSc1nncn1C	10.9%	-27.1%	-27.6%	i	-13.3%	1.3%
CC(C)Nc1ncnc2c1cnn2-c1ccccc1	?	-11.8%	-1.5%	i	48.1%	14.1µM*
COc1cccc(NC(=O)Cn2c(=O)n(-c3ccc(C)cc3)c(=O)c3ccc(C(=O)NCc4ccco4)cc32)c1	·	?	-45.1%	i	0.8%	·
C=CCn1c(SCC(=O)NC2CCCC2)nnc1-c1ccccn1	5.62µM*	-10.1%	-12.2%	i	-5.4%	-3.9%
COc1ccc(-n2c(-c3ccc(Cl)cc3)c[nH]c2=S)cc1	0.447µM*	-17.8%	-6.6%	i	8.5%	2.82µM*
CCOC(=O)N1CCN(S(=O)(=O)c2ccc(C(=O)NNc3nc4c(C)cccc4s3)cc2)CC1	10µM*	?	-31.0%	i	?	5.01µM*
CN(c1cc(Cl)c2c(c1)OCO2)c1cc2c(c3c1ccn3C)C1CCC2C1 (centres undefined)	·	?	-73.0%	i	-6.0%	·
N#C/C(=C(O)\C=C\c1ccccc1)c1nc2ccccc2[nH]1	2µM*	-12.4%	-0.6%	i	·	-21.3%
Cc1ccc(OCC(=O)NCC2(N3CCN(C)CC3)CCCCC2)cc1C	·	-17.0%	1.2%	·	·	·
CNc1ccc(Cl)nn1	2.6%	-3.3%	-2.5%	i	3.7%	0.6%
Cc1cc(C)c(Cc2c(C)nc3c(C(=O)NCc4ccco4)cnn3c2C)c(C)c1	?	-13.5%	-92.6%	20µM*	14.1µM*	2.6%
COc1ccc(SCC(Cc2ccccc2)N2CCN(CC(C)C)CCC2=O)cc1 (centres undefined)	?	?	-30.2%	·	·	?
COc1ccc([C@H]2CC(=O)C[C@@H](CCn3cc(Cc4ccccc4)nn3)O2)cc1	·	·	·	i	9.1%	·
CCn1c(NCc2ccc(N(C)C)cc2)nc2ccccc21	-25.2%	11.3%	-37.7%	i	19.3%	0.0%
COc1cccc(-c2csc(N3CCN(C(=S)Nc4ccc(Cl)cc4)CC3)n2)c1	?	?	-12.2%	i	-24.2%	?
O=C(Cn1c(=O)n2nc(-c3ccccc3)nc2c2ccccc21)Nc1ccccc1C(F)(F)F	·	-2.4%	-11.3%	·	·	·
CCOC(=O)N1CCN(S(=O)(=O)c2ccc(C(=O)NNc3nc4ccc(Cl)cc4s3)cc2)CC1	7.08µM*	?	-21.8%	i	?	?
CC(C)Cc1ccc(S(=O)(=O)Nc2cc3c(cc2N2CCOCC2)n(C)c(=O)c(=O)n3C)cc1	·	-20.3%	-28.7%	i	0.7%	·
O=C(CCCN1C(=O)/C(=C/c2ccccc2Cl)SC1=S)NNC(=O)c1ccc(Cl)cc1Cl	0.224µM*	-2.1%	-2.0%	i	2.51µM*	4.47µM*
